Only some compounds are listed: those with a hit (about 0.88% of all), similar ones and a draw of the others.
RECQ1 inh-1: RECQ1 (human) helicase inhibition. P46063. hit rate 0.54% among 240,000. AID 2549. RECQ1 DNA unwinding, red fluorescence kinetic read. Potency, µM (titrated, usually from 57.3 µM), without a hit: at the top dose activity, negative = inhibition, actives largely listed as inhibitors;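 also: plate controls were vehicle for no effect and no enzyme for full effect; nearly all actives have a fitted effect of over 30% in size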
Target sequence (P46063 whole entry, looked up): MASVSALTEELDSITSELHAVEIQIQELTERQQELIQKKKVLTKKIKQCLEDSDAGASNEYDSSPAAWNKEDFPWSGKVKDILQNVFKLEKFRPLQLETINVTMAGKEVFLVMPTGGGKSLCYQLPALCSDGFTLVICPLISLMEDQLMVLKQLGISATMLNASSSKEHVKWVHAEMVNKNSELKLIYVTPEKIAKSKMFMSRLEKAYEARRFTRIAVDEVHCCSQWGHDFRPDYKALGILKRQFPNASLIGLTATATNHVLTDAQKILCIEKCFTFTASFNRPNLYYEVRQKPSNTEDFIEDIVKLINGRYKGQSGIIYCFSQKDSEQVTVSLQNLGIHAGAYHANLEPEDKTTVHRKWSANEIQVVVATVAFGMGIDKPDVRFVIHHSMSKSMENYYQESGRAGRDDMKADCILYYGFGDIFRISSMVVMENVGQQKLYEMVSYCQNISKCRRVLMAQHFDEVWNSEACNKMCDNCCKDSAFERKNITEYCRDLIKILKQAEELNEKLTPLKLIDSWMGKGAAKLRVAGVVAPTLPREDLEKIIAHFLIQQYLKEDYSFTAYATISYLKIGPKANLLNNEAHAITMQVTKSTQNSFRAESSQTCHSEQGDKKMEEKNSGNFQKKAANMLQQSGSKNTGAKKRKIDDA
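50 nM RECQ1T1 preincubated 15 min with compound in Tris pH 8.0 buffer with MgCl2, DTT, Tween-20 and 2.5 ug/ml poly(dI-dC); started with 200 nM TAMRA/BHQ-2 forked duplex and 2 mM ATP. Unwinding read as fluorescence (525/598 nm), two reads 2 h apart.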
ERG-DNA inh: blocks human ERG Ets domain binding to DNA; fluorescence polarization, His-ERG Ets domain / labelled DNA; Potency, µM (titrated, usually from 76.9 µM), without a hit: at the top dose FP activity, negative = inhibition, hits mostly inhibitors; hit rate 0.028% among 370,000; AID 624246; active = well fitted inhibition curve with a large enough effect in the polarisation, with a control signal flat; inconclusive = small, poorly fitted or top-dose-only effect, or effect the other way, or a change in a side signal; inactive = no such curve, though single readings can be large or run the other way; the % refers to the polarisation;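 also: polarization taken with two DNA probes labelled with fluorescein and Texas red; % of control where 0% means no effect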
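His-tagged ERG Ets domain (1 uM in the protein solution; 300mM KCl, 50mM Tris-HCl, 1mM EDTA, 1mM DTT, pH 7.5) received compound, then a probe mix of 5 nM fluorescein-DNA and 100nM Texas-615-DNA. Fluorescence polarization was read for both dyes.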
WRN inhibitor: blocks human WRN helicase. Q14191. WRN helicase unwinding, fluorescent forked duplex, kinetic. Potency, µM (top dose mostly 114 µM), for the others: at the top dose activity change, negative = inhibition, usual class: inhibitors. hit rate 0.46% among 360,000; also: % is scaled to controls: 0 for no effect and ±100 for the full control effect; nearly all actives have a fitted effect of over 55% in size
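Screening of the MLSMR collection measured strand separation of a quenched forked DNA duplex (100 nM) by 20 nM WRN with 2 mM ATP, all final. Compounds were preincubated with enzyme 15 min at room temperature.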
KAT2A inh: GCN5L2 (KAT2A) acetyltransferase inhibition | Q92830 | GCN5L2 HAT assay, ThioGlo1 CoA-SH fluorescence | Potency, µM (series often up to 58.9 µM), inactives show at the highest dose activity change, negative = inhibition, actives largely listed as inhibitors | hit rate 0.21% among 390,000 | AID 504327; also: % is scaled to controls: 0 for no effect and ±100 for the full control effect
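Preincubate 20nM GCN5L2 with compound 15 min, RT → add 50uM ThioGlo1 + 75uM H3(1-25) + 70uM acetyl-CoA → read fluorescence 0 and 20 min. Primary qHTS; fluorescent artifacts likely.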
BLM helicase inh: inhibitors of human Bloom syndrome helicase BLM. hit rate 0.2% among 350,000. recombinant BLM DNA unwinding, fluorescence dequenching. AID 2528. Potency, µM (highest dose often 56.1 µM), without a hit: at the highest dose activity change, negative = inhibition, most hits filed as inhibitors;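 also: plate controls were vehicle for no effect and no enzyme for full effect; nearly all actives have a fitted effect of over 35% in size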
APEX1 inh: blocks human APE1 abasic DNA cleavage; P27695; hit rate 0.35% among 350,000; recombinant APE1, TAMRA/BHQ-2 abasic DNA cleavage fluorescence; AID 2517; Potency, µM (highest dose often 65.8 µM), without a hit: top-dose activity change, negative = inhibition, usual class: inhibitors;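 also: plate controls were vehicle for no effect and reference inhibitor for full effect; nearly all actives have a fitted effect of over 55% in size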
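Compound pre-exposure to 0.75 nM APE1, 15 min at ambient temperature. Reaction initiated with 50 nM TAMRA/BHQ-2 THF substrate, read immediately in kinetic mode, 525 nm excitation, 598 nm emission.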
RECQ1 inh conf: confirmation of human RECQ1 helicase inhibitors. shares compounds with RECQ1 inh-1. RECQ1 helicase DNA unwinding, fluorescence. Potency, µM (highest dose often 229 µM), for inactives: at the highest dose activity change, negative = inhibition, most hits filed as inhibitors. hit rate 28% among 610. AID 2708; also: % is scaled to controls: 0 for no effect and ±100 for the full control effect; nearly all actives have a fitted effect of over 45% in size
ADP FP counter: displaces ADP in a fluorescence polarization counter-screen for RECQ1 hits; shares compounds with RECQ1 inh-1; ADP fluorescence polarization displacement counterscreen; Potency, µM (doses to about 228 µM), inactives show at the top dose activity change, negative = inhibition, hits mostly inhibitors; hit rate 27% among 530; AID 2711; also: % is scaled to controls: 0 for no effect and ±100 for the full control effect; nearly all actives have a fitted effect of over 45% in size
RECQ1 inh-2: confirmation of human RECQ1 helicase inhibitors; shares compounds with RECQ1 inh-1; hit rate 15% among 1,100; recombinant RECQ1 DNA unwinding, red fluorescence; AID 504841; Potency, µM (titrated, usually from 119 µM), inactives show top-dose activity, negative = inhibition, hits mostly inhibitors; also: % is scaled to controls: 0 for no effect and ±100 for the full control effect; nearly all actives have a fitted effect of over 50% in size
Active calls of the source: *; i = inactive; ? = inconclusive; nt = not tested or not shown; [ ] = dose if it differs, or a comment. Unless noted, calls follow the shape of the dose curve; as a rule, active = well fitted curve in the direction sought with a large enough effect; inconclusive = small, poorly fitted or top-dose-only effect, or another doubt; inactive = no such curve, though single readings can be large; an effect the other way counts as inactive or inconclusive. Potency is read from the fitted curve at half-maximal effect.

SMILES	RECQ1 inh-1	ERG-DNA inh	WRN inhibitor	KAT2A inh	BLM helicase inh	APEX1 inh	RECQ1 inh-2	others
Cc1c(C2=CCN(S(=O)(=O)c3ccc(Br)cc3)CC2)c2ccccc2n1C	35µM*	9%	?	-5%	-3%	-4%	45µM*	RECQ1 inh conf=50µM*
CN(C)Cc1ccccc1-c1cc(Nc2ccccc2)ncn1	-20%	nt	nt	-3%	-1%	-3%	nt
Cc1ccc(SCC(c2ccccc2)N2CCN(C)CCC2=O)cc1 (centres undefined)	4%	nt	nt	nt	-14%	10%	nt
CCCC[P+](CCCC)(CCCC)Cc1ccc(NC(=O)[C@@H](Cc2ccc3ccccc3c2)NC(=NC2CCCCC2)NC2CCCCC2)cc1	0%	nt	nt	-6%	38%	17%	nt
COc1cccc(=O)c2c(C)n(C)c(C)c12	?	-4%	-28%	-16%	-18%	-9%	-21%
Oc1ccc(C[C@H]2CNC(=S)N2CC2CCCN2C[C@H](Cc2ccc(O)cc2)N2C[C@H](Cc3ccccc3)N(CC3CCCCC3)C2=S)cc1 (some centres undefined)	nt	13%	-3%	nt	nt	nt	nt
Cc1ccc(/C=C2\SC(=S)N(Cc3ccccc3)C2=O)o1	18µM*	21%	-13%	-1%	-10%	-3%	nt	RECQ1 inh conf=?;ADP FP counter=34%[91.9 µM]
Cc1[nH]c(=O)c(C(=O)/C=C/c2ccccc2F)c2c1CCCC2	32µM*	8%	-8%	-7%	-7%	13%	?
CC(Oc1ccc2ccc(=O)oc2c1)C(=O)NCC1CCC(C(=O)O)CC1 (centres undefined)	nt	-3%	-2%	-3%	0%	24%	nt
Cc1ccccc1NC(=O)C1CCN(S(=O)(=O)c2c(C)noc2/C=C/c2ccco2)CC1	nt	-10%	nt	-3%	-5%	nt	nt
Cc1cc(/C=C/c2ccc3cc(N(C)C)ccc3[n+]2C)c(C)n1-c1ccccc1	25µM*	nt	nt	?	-23%	?	nt	RECQ1 inh conf=271%;ADP FP counter=40µM*
CN(O)/C=C/C(=O)c1ccc(Br)cc1	-6%	3%	-28%	-6%	-5%	1%	nt
Cc1ccc(/C=C2\C(=N)N3N=C(CC(=O)N4CCOCC4)SC3=NC2=O)o1	nt	13%	-34%	-8%	-1%	17%	nt
CCCCCOC(=O)c1ccc(Nc2nc(C(=O)OCC)nc3ccccc23)cc1	nt	-1%	nt	-9%	-4%	nt	nt
CCN(CC)CCCNc1cc(-c2ccccc2)nc(C)n1	nt	0%	nt	-4%	-6%	nt	nt
O=C(Nc1ccccc1)N1CCC(c2nc(-c3ccc(S(=O)(=O)N4CCOCC4)cc3)no2)CC1	i	-1%	3%	1%	-3%	-2%	nt	RECQ1 inh conf=8%;ADP FP counter=-16%
CCc1ccc(C(=O)OCC(=O)Nc2c(C)n(C)n(-c3ccccc3)c2=O)cc1	nt	nt	13%	nt	nt	nt	nt
CCOC(=O)C1CCN(c2nc(-c3ccc(Br)cc3)cs2)CC1	nt	nt	nt	nt	nt	56%	nt
COc1ccc(C2C3=C(Nc4ncnn42)c2ccccc2CCC3)cc1 (centres undefined)	-8%	nt	-8%	-7%	0%	3%	nt
O=C(CSc1nnc(-c2ccncc2)n1Cc1ccco1)Nc1nc(-c2ccccc2)cs1	i	-11%	0%	-2%	-10%	-5%	nt	RECQ1 inh conf=-16%;ADP FP counter=41%
NC(=O)CSc1nc2scc(-c3ccco3)c2c(=O)n1-c1ccccc1	28µM*	1%	?	-21%	?	11%	?	RECQ1 inh conf=?;ADP FP counter=-5%[91.9 µM]
COCCCn1c(=O)c2sccc2n2c(CCCC(=O)Nc3cccc(C(F)(F)F)c3)nnc12	nt	0%	nt	-4%	-8%	nt	nt
O=[N+]([O-])c1ccc(-c2cnc(SCc3ccccc3Cl)[nH]2)cc1	?	0%	-9%	?	-11%	-7%	-25%
O=C(CN1C(=O)c2ccccc2S1(=O)=O)Nc1cc(S(=O)(=O)N2CCCCC2)ccc1Cl	nt	-12%	-9%	-6%	nt	-2%	nt
COc1ccc(/C=C2\SC(=S)N(CC(=O)NC3C=CS(=O)(=O)C3)C2=O)cc1 (centres undefined)	nt	1%	-1%	-1%	-3%	57%	nt
SMILES	RECQ1 inh-1	ERG-DNA inh	WRN inhibitor	KAT2A inh	BLM helicase inh	APEX1 inh	RECQ1 inh-2	others
Cc1nnc(NC(=O)CSc2nnc(-c3ccc(S(=O)(=O)N4CCCC4)cc3)n2C)s1	-1%	0%	-6%	-4%	-6%	4%	nt	RECQ1 inh conf=-1%;ADP FP counter=13%
Cc1cc(O)ccc1N=Cc1c(C(F)(F)F)[nH][nH]c1=O	8.9µM*	6.3µM*	-12%	-7%	-10%	17%	-7%	RECQ1 inh conf=0%[114 µM];ADP FP counter=6.3µM*
CCCCCNC(=O)C(=O)NCC(c1ccc2c(c1)OCO2)N1CCOCC1 (centres undefined)	nt	5%	nt	-1%	-2%	nt	nt
COc1ccccc1/C=N/Nc1nc(C)cc(=O)[nH]1	nt	nt	-6%	nt	nt	nt	nt
Cc1ccc(C)c(N2C(=N)S/C(=C\c3ccc(-c4ccccc4C(=O)O)o3)C2=O)c1	-8%	1%	?	-3%	-4%	?	nt
COC(=O)C1=C(C(=O)OC)[C@@H]2N(C)c3ccc(OC)cc3[C@@]23C[C@@H](C(=O)OC)N(S(=O)(=O)c2c(C)noc2C)C3=N1	-16%[11.5 µM]	nt	nt	nt	-2%[12.4 µM]	-1%[12.4 µM]	nt
COCCn1c(N)c(C(=O)NCC2CCCO2)c2nc3ccccc3nc21 (centres undefined)	?	-1%	-12%	?	?	?	-10%
O=C(O)C1Nc2c(O)cc(Cl)c([N+](=O)[O-])c2C2C=CCC12 (centres undefined)	1.8µM*	9%	5µM*	3.2µM*	1.8µM*	2.5µM*	?
COc1ccc2cc(C(C)c3nc4ccccc4c(=O)n3N)ccc2c1 (centres undefined)	28µM*	-1%	?	-10%	-10%	5%	-23%
Cc1ccc2c(c1)c1nnc(SCC(=O)N3CCCc4ccccc43)nc1n2CC(=O)O	8%	-17%	-29%	0%	-8%	2%	nt	RECQ1 inh conf=16%;ADP FP counter=?
CCCc1nn2c(=O)cc(COC(=O)c3ccc(NC(=O)C4CCCCC4)cc3)nc2s1	nt	0%	nt	1%	-1%	nt	nt
Oc1ccc(N=Cc2ccc(-c3cccs3)s2)cc1	6.3µM*	?	50µM*	?	?	?	nt	RECQ1 inh conf=10%[114 µM];ADP FP counter=50µM*
CN(C(=O)CSc1nc2ccc(NC(=O)c3ccc(F)cc3)cc2s1)c1ccccc1	nt	-4%	nt	-5%	-6%	nt	nt
